Rows were chosen to be rich in hits. Some 2.3% of all compounds tested hit in one or more screens of this group.
ANO1 activ = TMEM16A chloride channel activators or potentiators, primary screen, cell-based, HTS | Anoctamin-1 (Mus musculus), Q8BHY3 | HEK293 TMEM16A/YFP-H148Q/I152L, iodide quench fluorescence; hits give low values | B-score at 10 µM | hit rate 0.3% among 340,000 | AID 623877, 2012;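 active means fluorescence-ratio B-score plate-corrected deviation score at least 3 library SD below zero, with starting fluorescence score within 5 deviations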;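 further: channel opened by trigger with iodide after compound preincubation; score built on the fluorescence ratio of max minus min over baseline; more negative score means more quench and so TMEM16A activation or potentiation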
ANO1 block = TMEM16A chloride channel inhibitors, primary screen, cell-based, HTS; HEK293 TMEM16A/YFP iodide influx fluorescence, ionomycin; hit rate 1.2% among 310,000; normalized B-score (activity score, 25-100; higher = stronger inhibition) at 10 µM; Anoctamin-1 (Mus musculus), Q8BHY3; AID 588511, 2011;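 active means ratio plate-corrected score three or more library SD toward inhibition, starting fluorescence score within five deviations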;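 further: score derived from kinetic fluorescence span divided by baseline fluorescence per well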
CHT PAM = CHT positive allosteric modulators, primary screen, cell-based, membrane potential dye, choline EC20; CHT-expressing cells; hits give high values; LV-AA mutant CHT in HEK293 cells; B-score at 10 µM; hit rate 0.49% among 310,000; AID 488977, 2010; High affinity choline transporter 1 (Homo sapiens), Q9GZV3;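 active means initial fluorescence not abnormally high and integrated response B-score, plate-corrected, over 3 SD above library mean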
CHT block = inhibitors of human choline transporter CHT; High affinity choline transporter 1 (Homo sapiens), Q9GZV3; CHT-expressing cells, membrane potential dye, choline response; hits give low values; B-score at 10 µM; hit rate 0.86% among 310,000;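 active means B-score over 3 SD under the library average, and starting fluorescence ratio not unusually high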;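 further: choline stimulus applied at its EC90 after an EC20 pre-addition; B-score computed on integrated fluorescence ratio after choline addition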
* = called active by the depositor; i = inactive; x = not tested or not shown.

SMILES	ANO1 activ	ANO1 block	CHT PAM	CHT block
O=C(Nc1ccc(F)cc1)c1oc2ccccc2c1NC(=O)C1CC1	i	i	i	i
O=C(N/C=C/n1cnc2cc(C(F)(F)F)ccc21)c1ccccc1F	i	i	i	i
COc1ccc(C)cc1NC(=O)COC(=O)c1c(C)nn(-c2ccccc2)c1C	i	x	x	x
CCOC(=O)c1cnc2ccc(OCC)cc2c1NCc1ccccc1OC	i	100*	i	i
Cc1ccccc1N1CCN(S(=O)(=O)c2ccc3oc(=O)ccc3c2)CC1	i	i	i	i
CC(C)NC(=O)Cn1nc(C(F)(F)F)c2c1CCC2	i	i	i	i
CS(=O)(=O)N(CC(=O)N1CCN(c2ccccc2F)CC1)c1cccc(C(F)(F)F)c1	i	i	i	i
Cc1nn(C(=O)Cn2cc([N+](=O)[O-])cn2)c(C)c1Cl	i	i	i	i
CCCOC(=O)Nc1nnc(CCC)s1	i	i	i	i
CCc1cc2c(=O)n(-c3ccccc3)c(=S)[nH]c2s1	i	25*	i	i
Cc1ccc(O)c(Nc2c3ccccc3nc3ccccc23)c1	i	25*	i	i
Cc1ccc(N(CC(=O)N/N=C/c2cc(C)n(-c3ccccc3C)c2C)S(C)(=O)=O)cc1	i	i	i	-7*
C[C@H]1COc2c(C3(N)CC3)c(F)cc3c(=O)c(C(=O)O)cn1c23	x	i	i	i
O=C(O)c1ccccc1/C=N/NC(=S)NCc1ccccc1	-12*	i	i	i
CC(C)(C)NC(=O)C1CCC(CNc2c(N3CCCCC3)c(=O)c2=O)CC1 (centres undefined)	i	i	i	i
Cc1nc(CN2CCCCC2)c(O)c(=O)[nH]1	i	x	x	x
O=C(CNC(=O)c1ccccc1F)OC(C(=O)Nc1cc(C(F)(F)F)ccc1Cl)c1ccccc1 (centres undefined)	i	i	i	i
COc1ccc(NS(=O)(=O)c2cccc(NC(=O)NC3CCCCC3)c2)cc1	i	25*	i	i
Cc1nc(N2CCN(C(=O)COc3ccccc3)CC2)c2c(C)c(C)sc2n1	i	100*	i	-7.5*
O=c1c(/C=N\NS(=O)(=O)c2ccccc2)coc2ccc(Cl)cc12	i	100*	i	i
CCn1c2ccccc2c2cc(NC(=O)COC(=O)c3cc(Cl)c(N)cc3OC)ccc21	i	i	i	i
CCOC(=O)C1=C(SCC(=O)Nc2ccccc2)NC(=O)C(C#N)C12CCCCC2 (centres undefined)	-31*	i	i	i
CN(CCC#N)CC(=O)Nc1ccc(S(N)(=O)=O)cc1	i	i	i	i
COc1ccc(C(C)=O)cc1COC(=O)CCCN1C(=O)c2ccccc2C1=O	i	i	i	i
CC(=O)NCCC(=O)N(C)CC1CCN(CCc2cccc(C(F)(F)F)c2)CC1	i	i	i	i
SMILES	ANO1 activ	ANO1 block	CHT PAM	CHT block
O=[N+]([O-])c1ccc2nc(-c3ccc(Cl)cc3)n(OCc3ccccc3)c2c1	i	i	i	i
CCCCn1c(=O)nc2n(-c3ccccc3C)c3ccccc3cc-2c1=O	i	25*	i	i
C=CCC1(CC=C)CCCN1C(=O)c1cc(COc2cncc(Cl)c2)on1	i	25*	i	i
CCN(CC)S(=O)(=O)c1ccc(C(=O)Oc2cc(C)[nH]c(=O)c2[N+](=O)[O-])cc1	i	i	i	i
Cc1nn(-c2ccc([N+](=O)[O-])cc2)c2c1C(c1cccc(Br)c1)N1C(=N2)C(=O)Nc2ccccc21 (centres undefined)	i	i	i	-6.6*
Cc1cc(Cl)ccc1OCC(=O)Nc1ccncc1	i	25*	i	i
CCOc1ccc(CCNC(=O)CCC(=O)N2CCOc3ccc(C)cc32)cc1OCC	-14*	i	i	i
CC1CC(C)CN(c2nc3c(c(=O)n(C)c(=O)n3C)n2CCSc2ncccn2)C1 (centres undefined)	i	i	i	i
COC(=O)c1cc(C(=O)c2ccc(C(C)(C)C)cc2)c[nH]1	i	25*	i	i
N#CC1=C(SCC(=O)NC23CC4CC(CC(C4)C2)C3)NC(=O)C(C#N)C12CCCCC2 (centres undefined)	i	100*	i	i
COCCn1c(SCC(=O)NC2CCCC(C)C2C)nc2ccccc2c1=O (centres undefined)	i	x	x	x
COc1cc(OC)cc(C(=O)NNC(=O)CCC(=O)c2cccs2)c1	i	i	i	i
CN1/C(=C\C(=O)COC(=O)Cn2nnc(-c3ccccc3)n2)C(C)(C)c2ccccc21	i	25*	i	i
Nc1ccc(N2CCCCC2)c2nonc12	i	i	i	-7.6*
CCCC(c1nnnn1Cc1cccs1)N1CCN(c2nc3ccccc3s2)CC1 (centres undefined)	-13*	i	i	i
O=C(/C(N=Nc1cccc(C(F)(F)F)c1)=C(/O)c1cccs1)C(F)(F)F	i	100*	i	i
Cc1ccc(S(=O)(=O)/N=C2/NC(=O)/C(=C/c3ccncc3)S2)cc1	x	i	i	-5.3*
O=C(N/N=C/c1ccc(-c2ccc(S(=O)(=O)Nc3ncccn3)cc2)o1)c1cc2ccccc2cc1O	i	100*	i	i
CCc1cc2c(SCC(=O)NCC3CCCO3)ncnc2s1 (centres undefined)	i	x	x	x
CCCN1C(=O)c2ccccc2NC1c1ccc(Cl)cc1 (centres undefined)	i	i	i	i
Nc1nc(N2CCN(C/C=C/c3ccccc3)CC2)nc2ccccc12	i	i	i	-6.8*
O=C(CN1CCC(O)(c2ccc3c(c2)OCO3)CC1)OC1CCCCC1	i	i	i	i
N#Cc1c(-c2ccccc2)nc(-c2cccnc2)[nH]c1=O	i	i	i	i
